Measurements published in the supplement of paper PMC6555819.

The sequences below were run on VDR:RXRa (NR concentration 270 nM, RXRa partner concentration 90 nM) (assay: PBM binding z-score (relative to random genomic background probes); higher = stronger binding; sequences stand for … in GC…GCGATTGACAGCGTAGAATGAAGG).
Experimental: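 Protein-binding microarray (Agilent 4x180K custom design, double-stranded 60-nt probes: 5' GC cap, 34-nt variable region, 24-nt constant primer region; full probe sequence given). Purified or IVT nuclear receptor:RXRα heterodimers (3:1 NR:RXRα, mostly 270:90 nM) or homodimers were incubated for 1 h in PBS with 2% milk and no ligand, then detected with Alexa488 antibodies. Fluorescence from o1-orientation probes (~5 replicates averaged) was converted to z-scores against 500 random hg19 background probes. Variable regions are seed direct-repeat (DR0–DR5) sites, all their single-nucleotide variants and half-site ablations.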

Sequence | PBM binding z-score
ACTAGCAGGCCAAGGGGCACTCAAGATTAGTCCG | -0.375
CCTCAGAGGACAGAAGGTCAGAGCTGTCCGCTTT | 1.07
TCTTGTAGATCATTAGAGGTTAAGAAAGTGCGCT | 2.09
CATACAGGGCCAGCTAGGCCAGAGTAGGGACGGC | -0.78
TCGAGTAGTTTACCAATGGGGCATTCAGCTTTCT | -0.0762
GCGACTGGGGCAAAGCAGGTCACCATAAGGTTGG | 2.52
ACTAGCAGGCTAAGGGTCACTCAAGATTAGTCCG | 2.97
TCGAGTAGGTTAGTCGGGGCATTTAGCCAACATA | 2.2
ACCGAAAGGTCGAAGGTGAGTATACCCACCCGAA | 2.95
CAGCCTAGGTCAGGGCCTGTATAGGAGGAACGTT | -0.0829
CCTGCTAGGTCATAGTCAGCTAATCTACAGTATG | 1.28
CCGACTGGGGCATAAGGTTACCCTAAGCCAGCCC | 0.27
TATACAGGTTCAAAGGCCAGAGTACGAATGTCGA | 3.76
CGAACTAGGTCATCCTGGACAGTGAATACATTGA | 2.56
CGAATTAGGTCATCCAGGACAGTGAATACATTGA | 5.04
ATCTCTAAGTAAAAGTTCAGTGAATCCCGAGGAT | 1.05
CTCGAAAGGTCGTTTGAGGTGAGTATACGGATAA | 4.84
CCTACCGGGCCACGAAAGGTCATTGATTCAGTGA | 4.1
ACTAGCAGGCCAAGTTTGGGTCACCCAAACAAAG | 1.13
ATATGTAGGTTAAGGGTCATTTAGGTTGGTTCGC | 5.38

Sequence | PBM binding z-score
CGTCCCAGGTCAAGGTCAGTGAAAGAGACTCGAA | 3.85
CCTAGCAGGCCAGGGTCACTCAGGCATTTCGCTT | 2.22
TCTAGCAGGCCGGAGGGTCACTCAAGAGGTACGG | 1.03
CAAACCAGGTCACCGGAAGGTCAAAGTCCGCATG | 6.39
CCTTACGGGTCACTCCAGGTAATAGCATCGGAGT | 3.08
CAGCCTAGGTCATGGCCAGTATAGGAGGAACGTT | 1.84
AGTCACAGTTCAGGACGAGGTAACGTAAAGCACG | 1.12
CCTACTGGGCCCTCAGGTCATTGATATCAACGTT | 1.43
CGAACTAGGTCATTCACAGGACAGTGAATAGTAA | 2.53
CGTCCAAGGTCATAGGAGGTAAGTGAAGACAGAT | 4.61
CAAACTAGGTCAACAGGTCAAAGTCCGCTTCCCG | 4.87
ACAGACAGGTGAGTGAAGGTAACTCAACTGGACG | -0.232
CCTTACGGGTCATTCCAGGTTATAGCATCGGAGT | 4.87
GCTAGTTGGTCAGTAAAAGGTAACACACCGGTCG | 0.0911
CGTCCAAGGACATAGGAGGTCAGTGAAGACAGAT | 2.2
TCTAGCAGGCCAGAGGGTCACTTAAGAGGTACGG | 1.26
GCAGACAGGTGAAACGCAGGTAACTCAGGGTGGC | -0.544
CCTACTGGGCCATTCAGAGGTCATTTATCATATG | 3.73
TGAATGATGTTATAAGATCAGGGAACGTTGCAAA | -0.175
GCGACTGGGGCATCAGCAGGTTTCCATAACTTAA | -0.402
